Assay results taken from PubChem BioAssay AID1347432 (National Center for Advancing Translational Sciences (NCATS), 2020).
Active and inactive are the calls of the source. Entries that show only a call come without a potency. Calls come from the whole dose curve; as a rule, active = well fitted curve in the direction sought with a large enough effect; inactive = no such curve, though single readings can be large or run the other way.

target: Uracil-DNA glycosylase (Escherichia coli (strain K12)) (UniProt P12295); assay: Confirmatory (Round 2) qHTS assay for inhibitors of Activation Induced Cytidine Deaminase (AID): UDG counterscreen signal; conditions: FRET fluorescence, 4 h; series mostly up to 78.4 µM
Description: Assay Provider (PI) Patricia Gearhart Ph.D. National Institute on Aging National Institute of Health (NIH), Bethesda, MD Assay Provider (PI) Rahul Kohli Ph.D. Perelman School of Medicine University of Pennsylvania, Philadelphia, PA Activation-Induced Deaminase (AID) is a cytosine deaminase which converts cytosine into uracil within stretches of ssDNA. The presence of uracil in DNA initiates a cascade of mutagenic DNA repair to introduce point mutations and DNA double strand breaks. Specific targeting of AID to the immunoglobulin heavy chain loci (Igh) promotes mutagenesis in the antibody variable region for somatic hypermutation (SHM) or switch regions leading to class switch recombination (CSR). However, AID also plays a role in accumulating unnecessary mutations across the genome. Mis-targeting of AID results in the initiation of tumor development and leads to greater drug resistance among cancer cells when continually expressed. To identify an AID inhibitor, a small molecule library will be screened in collaboration with NCATS core facility at NIH. To confirm biological function, inhibitors will be examined in an in vitro murine B-cell activation assay and subsequent secondary validation screens. Top molecules will be further screened to identify inhibitory efficacy against a wild type primary splenocytes assay. Using these approaches, we hope to identify a small molecule with great efficacy and low toxicity for use as a molecular probe to further characterize AID's intricacies, or even as a therapeutic. A FRET based analysis of cytosine deamination, was developed to identify potential inhibitors of AID catalytic activity. This screen has two signal output, Read 1 evaluates the AID inhibition response. The second readout (Read 2) evaluates UDG response and is uses as a counterscreen to exclude false positive inhibitors. Inhibition in AID and inactivity in the UDG signal is the desired outcome for this assay.
PROTOCOL TABLE SEQUENCE No. (e.g., 1, 2, 3, etc.); PARAMETER (e.g., Cells, Incubation, Reagent, etc.); VALUE; DESCRIPTION 1a; Reagent; 3 uL; [4/3x] 1 uM AID/2.67 U/mL UDG 1b; Reagent; 3 uL; 2 U/mL UDG 1c; Reagent; 3 uL; 1 uM AID 2a; Compound; 46 nL; Follow-up plates (0.64 uM - 10 mM) 2b; Control; 46 nL; ATA ([…] - 10 mM) 3; Time; 10 min; incubation at room temperature 4; Reagents; 1 uL; [4x] 250 nM DJC20 / 250 nM DJC23 [Substrate] 5; Time; 4 hr; incubation at room temperature 6; Reagent; 4 uL; [2x] 250 mM NaOH 7; Time; 15 sec; centrifuge at 1000 rpm 8; Time; 30 min; incubation at room temperature 9a; Detection; fluorescence (Read 1: AID); EnVision (PerkinElmer) plate reader, 540 excitation and 590 emission filters 9b; Detection; fluorescence (Read 2: UDG); EnVision (PerkinElmer) plate reader, 560 excitation and 665 emission filters NOTES (numbers refer to sequence above) 1a; Reagents were dispensed in a medium-binding black solid-bottom Greiner plates (789176F) using a BioRptr liquid dispenser. Dispense 3 uL of [4/3x] 1 uM AID (provided by Kohli lab) and [4/3x] 2 U/mL UDG (NEB M0280L) into columns 1, 2, 5 to 48. 1b; Dispense 3 uL of [4/3x] 2 U/mL UDG into column 3. 1c; Dispense 3 uL of [4/3x] 1 uM AID into column 4. 2a; Compound (7-points [uM]: 0.64; 3.2; 16; 80; 400; 2,000; 10,000; […]) double pin-transferred (Dip Factor = 2) using the Kalypsys (Wako USA) pintool equipped with a 1536 pinhead for a final concentration range of 7.32 nM - 114 uM. 2b; 10 mM Aurintricarboxylic Acid (Sigma A1895) (ATA, 8-point, n = 2, 1:2.5 dilution in column 2) double pin-transferred (Dip Factor = 2) using the Kalypsys (Wako USA) pintool equipped with a 1536 pinhead for a [final] range of 186 nM - 114 uM. 3; Room temperature incubation. 4; Dispense 1 uL of substrate mixture from the Kohli lab [4x] […] DJC20 and [4x] 250 nM DJC23 into columns 1 to 48 . 5; Room temperature incubation. 6; Dispense 4 uL of substrate mixture [2x] 250 mM NaOH into columns 1 to 48. 7; Centrifugation step to remove bubbles. […]

Structure (SMILES)	Potency
CC(C)c1ccc2c(c1)c(SC(C)(C)C)c(CC(C)(C)C(=O)O)n2Cc1ccc(Cl)cc1	inactive
Cc1noc(C)c1CCSc1nc(-c2ccccc2)nc2cc(=O)[nH]n12	inactive
COc1ccccc1OCCSc1nc(-c2ccc(C(C)(C)C)cc2)nc2cc(=O)[nH]n12	inactive
O=c1cc2nc(-c3ccccc3)nc(SCCCc3ccncc3)n2[nH]1	inactive
Cn1ccnc1CCSc1nc(-c2ccccc2)nc2cc(=O)[nH]n12	inactive
O=C(O)C1=CC(=C(c2ccc(O)c(C(=O)O)c2)c2ccc(O)c(C(=O)O)c2)C=CC1=O	31.6 µM (active)
O=c1cc2nc(-c3ccccc3)nc(SCCOCCOc3ccccc3)n2[nH]1	inactive
O=c1cc2nc(-c3ccccc3)nc(SCCCn3ccnc3)n2[nH]1	inactive
O=c1cc2nc(-c3ccccc3)nc(SCCN3CCC(F)(F)CC3)n2[nH]1	inactive
CN1CCN(CCCSc2nc(-c3ccccc3)nc3cc(=O)[nH]n23)CC1	inactive
